Molecules are shown by their SMILES. This is part of a sample that, as a whole, favours compounds with a hit. Of some 83,000 tested, about 20% had one in any assay.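 Growth was measured after 48 h exposure to one concentration of compound in 96-well plates. Values under 10 count as active.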 Unmarked numbers belong to inactive results. Activity calls are given as the source filed them.

Here are results for 12 molecules from PubChem BioAssay (NCI).

Test systems include RPMI-8226 leukemia; OVCAR-8 ovarian; OVCAR-5 ovarian; OVCAR-4 ovarian; SK-OV-3 ovarian; IGROV1 ovarian; OVCAR-3 ovarian; HS 578T breast; NCI/ADR-RES ovarian.
What all share (test): NCI-60 one-dose screen, 48 h (100 = growth as untreated, 0 = no growth, -100 = all killed)
Details in all cases: 10 µM unless noted

Consider `C/C(=N\Nc1cc(C)nc2ccc(Br)cc12)c1ccc([N+](=O)[O-])cc1`, for which the growth is 27.5% with RPMI-8226 leukemia; 50.8% with OVCAR-8 ovarian; 111% in the assay with OVCAR-5 ovarian; 47% with OVCAR-4 ovarian; 84.1% in the assay on SK-OV-3 ovarian; 53.4% with IGROV1 ovarian. Besides, the results for the growth with OVCAR-3 ovarian, in the assay with HS 578T breast and in the assay on NCI/ADR-RES ovarian were 26.8%, 96.8% and 81.1%, respectively.
On to `Nc1ccccc1NC(=O)c1ccc(-n2nc(-c3ccccc3)c3ccccc32)cc1`, for which the growth with RPMI-8226 leukemia was -8.09% (active); with OVCAR-8 ovarian, 62.6%; in the assay on OVCAR-5 ovarian, 87.1%; in the assay on OVCAR-4 ovarian, 77%; in the assay on SK-OV-3 ovarian, 107%; in the assay on IGROV1 ovarian, 68.5%. Further, the growth is 72.6% with OVCAR-3 ovarian, 83.5% in the assay with HS 578T breast and 54% in the assay with NCI/ADR-RES ovarian.
With `CN1CCN(CCNc2nccc(-c3c(-c4cccc(O)c4)nc4sccn34)n2)S1(=O)=O`, the growth in the assay on RPMI-8226 leukemia is 48.7%; in the assay on OVCAR-8 ovarian, 73.3%; with OVCAR-5 ovarian, 68.6%; in the assay with OVCAR-4 ovarian, 77.5%; in the assay with SK-OV-3 ovarian, 47.1%; in the assay with IGROV1 ovarian it was 45.7%. The growth in the assay with OVCAR-3 ovarian was 81.5%; in the assay on HS 578T breast, 76.7%; in the assay with NCI/ADR-RES ovarian, 101%.
Turning to `C=C1C(=O)O[C@H]2[C@H]1CC/C(CNC(=O)CCc1ccc(OC)cc1)=C\CC[C@@]1(C)O[C@@H]21`, the growth in the assay with RPMI-8226 leukemia is 51.4%; in the assay on OVCAR-8 ovarian, 39.2%; in the assay with OVCAR-5 ovarian, 82%; with OVCAR-4 ovarian, 80%; in the assay with SK-OV-3 ovarian, 103%; in the assay with IGROV1 ovarian it was 61.7%. Also, the growth in the assay on OVCAR-3 ovarian was 30.6%; in the assay with HS 578T breast it was 86.4%; with NCI/ADR-RES ovarian, 95.4%.
On to `O=S(=O)(NCCNc1nccc(-c2c(-c3cccc(O)c3)nc3occn23)n1)c1cccc(F)c1`, for which the growth is 97% in the assay on RPMI-8226 leukemia; 89.9% with OVCAR-8 ovarian; 128% in the assay with OVCAR-5 ovarian; 121% with OVCAR-4 ovarian; 91.8% in the assay with SK-OV-3 ovarian; 50.5% with IGROV1 ovarian. Moreover, the growth in the assay with OVCAR-3 ovarian is 94.7%; in the assay with HS 578T breast it was 101%; in the assay with NCI/ADR-RES ovarian it was 107%.
In the case of `O=C1/C=C/[C@@H](O)[C@@H]2C[C@@H](O)C[C@H]2/C=C/CCC[C@H](CCc2ccc3ncccc3c2)O1`, the growth in the assay with RPMI-8226 leukemia is 17.7%; in the assay with OVCAR-8 ovarian it was 18%; in the assay with OVCAR-5 ovarian, 27.5%; in the assay on OVCAR-4 ovarian it was 14.3%; in the assay with SK-OV-3 ovarian, 17.5%; in the assay with IGROV1 ovarian it was -4.38% (active). Further, the results for the growth in the assay on OVCAR-3 ovarian, in the assay on HS 578T breast and with NCI/ADR-RES ovarian were -17.5% (active), 41% and 2.87% (active), respectively.
As to `Cc1c2cc[nH]c(=O)c2c(C)c2c1[nH]c1cc(OCCN3CCN(C)CC3)ccc12`, the growth was -8.18% (active) in the assay with RPMI-8226 leukemia; 5.54% (active) in the assay on OVCAR-8 ovarian; 16.1% with OVCAR-5 ovarian; -1.71% (active) in the assay on OVCAR-4 ovarian; -1.65% (active) in the assay on SK-OV-3 ovarian; 20.2% in the assay on IGROV1 ovarian. Besides, the figures for the growth in the assay on OVCAR-3 ovarian, in the assay on HS 578T breast and in the assay with NCI/ADR-RES ovarian were 17.1%, 15.1% and 23.2%, respectively.
As to `O=C1Nc2cc(Cl)ccc2/C1=C\c1c(-c2ccc(F)cc2)nc2ccccn12`, the growth in the assay with RPMI-8226 leukemia was 45.8%; in the assay on OVCAR-8 ovarian, 34.5%; in the assay with OVCAR-5 ovarian it was 43.2%; in the assay with OVCAR-4 ovarian it was -2.19% (active); in the assay on SK-OV-3 ovarian, -26.3% (active); with IGROV1 ovarian, 14%. The values for the growth with OVCAR-3 ovarian, in the assay on HS 578T breast and in the assay with NCI/ADR-RES ovarian were -58.3% (active), -4.87% (active) and -27.6% (active), respectively.
With `CC(=O)[C@H]1CCC/C=C/[C@@H]2C[C@H](O)C[C@H]2[C@H](O)/C=C/C(=O)O1`, the growth is 14.2% in the assay with RPMI-8226 leukemia; 11.3% with OVCAR-8 ovarian; 32.3% in the assay with OVCAR-5 ovarian; 18.9% with OVCAR-4 ovarian; 23.9% in the assay on SK-OV-3 ovarian; -5.3% (active) in the assay on IGROV1 ovarian. Besides, the growth was -31.1% (active) in the assay on OVCAR-3 ovarian, 36.9% in the assay with HS 578T breast and 3.11% (active) in the assay with NCI/ADR-RES ovarian.
Turning to `O=C1Nc2ccccc2/C1=C\c1c(-c2ccc(F)cc2)nc2ccccn12`, the growth is 94.8% with RPMI-8226 leukemia; 86.8% in the assay with OVCAR-8 ovarian; 77.5% in the assay with OVCAR-5 ovarian; 83.9% in the assay with OVCAR-4 ovarian; 62.7% with SK-OV-3 ovarian; 57.1% in the assay on IGROV1 ovarian. Also, the growth is 62.1% in the assay on OVCAR-3 ovarian, 91.5% in the assay with HS 578T breast and 35.4% with NCI/ADR-RES ovarian.
On to `c1ccc(-c2c(-c3ccccc3)[n+](Cc3ccc4ccccc4c3)c(-c3cccc4ccccc34)n2Cc2ccc3ccccc3c2)cc1`, for which the growth in the assay on RPMI-8226 leukemia was -38.7% (active); with OVCAR-8 ovarian, -44.4% (active); in the assay on OVCAR-5 ovarian, -47.8% (active); in the assay with OVCAR-4 ovarian it was -81% (active); in the assay with SK-OV-3 ovarian, -50.3% (active); in the assay on IGROV1 ovarian it was -71.4% (active). For the same molecule, the growth was -88% (active) in the assay with OVCAR-3 ovarian, -26.9% (active) in the assay with HS 578T breast and -18.9% (active) in the assay with NCI/ADR-RES ovarian.
For the molecule `Cc1ncc(C(=O)Nc2ccc(CN3CCN(C)CC3)c(C(F)(F)F)c2)cc1C#Cc1cnc(N)cc1C#N`, the growth is -7.94% (active) in the assay on RPMI-8226 leukemia; -66.4% (active) in the assay on OVCAR-8 ovarian; -94.1% (active) in the assay on OVCAR-5 ovarian; 30.2% in the assay on OVCAR-4 ovarian; 20.6% with SK-OV-3 ovarian; 5.92% (active) with IGROV1 ovarian. For the same molecule, the figures for the growth with OVCAR-3 ovarian, in the assay on HS 578T breast and in the assay on NCI/ADR-RES ovarian were 39.5%, -18.2% (active) and -46.8% (active), respectively.
